TbPYK inhibitor: inhibitors of Trypanosoma brucei pyruvate kinase. Q57TT1. TbPYK enzyme, Kinase-Glo Plus ATP luminescence, 45 min. Potency, µM (highest dose often 76.8 µM), hits mostly inhibitors. 410,000 tested, 0.12% active; also: nearly all actives have a fitted effect of over 50% in size
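Enzyme and substrate buffer are dispensed first and compound is pin-transferred. ADP at 130 uM final then starts the reaction, which runs 45 min at room temperature. Detection reagent is added for 10 min before luminescence is imaged.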
LmPK inh: inhibitors of Leishmania mexicana pyruvate kinase; 290,000 tested, 0.37% active; Q27686; purified LmPK, Kinase-Glo ATP luminescence, 1 h; AID 1721; Potency, µM (titrated, usually from 57.5 µM), actives largely listed as inhibitors
Target sequence (Q27686 whole entry, looked up): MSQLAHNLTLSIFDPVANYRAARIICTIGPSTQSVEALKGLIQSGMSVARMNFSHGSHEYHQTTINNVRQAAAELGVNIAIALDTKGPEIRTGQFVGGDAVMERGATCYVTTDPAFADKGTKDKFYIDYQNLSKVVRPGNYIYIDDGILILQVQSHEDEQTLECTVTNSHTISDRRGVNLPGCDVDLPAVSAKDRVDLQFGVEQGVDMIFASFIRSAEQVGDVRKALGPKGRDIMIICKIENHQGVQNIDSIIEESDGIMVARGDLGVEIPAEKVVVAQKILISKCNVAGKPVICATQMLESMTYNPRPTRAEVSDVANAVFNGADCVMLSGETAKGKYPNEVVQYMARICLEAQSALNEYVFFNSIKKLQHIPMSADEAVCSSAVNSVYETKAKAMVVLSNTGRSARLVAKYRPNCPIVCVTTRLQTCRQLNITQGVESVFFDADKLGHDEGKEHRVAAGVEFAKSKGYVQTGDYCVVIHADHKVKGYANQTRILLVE
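Kinase-Glo luminescence read after 1 h RT reaction of 0.1 nM LmPK with 0.5 mM PEP and 0.1 mM ADP. Activity scaled between uninhibited and enzyme-free controls.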
Sm TGR inh: blocks Schistosoma mansoni thioredoxin glutathione reductase. Potency, µM (highest dose often 114 µM), actives largely listed as inhibitors. Q962Y6. 360,000 tested, 3% active. purified TGR, DTNB reduction, TNB absorbance 405 nm; also: nearly all actives have a fitted effect of over 60% in size
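TGR 20 nM + NADPH 100 uM (dispensed conc.), cpd preinc 15 min RT; start with NADPH (500 uM addition) then DTNB (15 mM addition). Kinetic TNB absorbance, 405 nm filter. Four-parameter Hill fit across titration.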
RE007 growth inh: less growth of the S. pombe RE007 Vpr strain; S. pombe RE007 Vpr strain, BacTiter-Glo ATP luminescence, 24 h; Potency, µM (doses to about 92.2 µM), most hits filed as inhibitors; 360,000 tested, 0.21% active; active = well fitted falling curve with a large enough effect; inconclusive = small, poorly fitted or top-dose-only effect; inactive = no such curve, though single readings can be large or run the other way; also: nearly all actives have a fitted effect of over 50% in size
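Fission yeast strain RE007, carrying one chromosomally integrated HIV-1 vpr copy, was seeded at OD 0.01 in PMG+AL medium with 23 nL pinned compound. After 24 h at 30 °C and 99% humidity, viability was read by BacTiter-Glo luminescence.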
Numbers stand for hits; - = inactive; ? = inconclusive; . = no result shown; ! = repeats disagree; [ ] = another dose, or the depositor's remark. Only some compounds are listed: those with a hit (about 3% of all), similar ones and a draw of the others. Unless noted, calls follow the shape of the dose curve; as a rule, active = well fitted curve in the direction sought with a large enough effect; inconclusive = small, poorly fitted or top-dose-only effect, or another doubt; inactive = no such curve, though single readings can be large; an effect the other way counts as inactive or inconclusive.

SMILES	TbPYK inhibitor	LmPK inh	Sm TGR inh	RE007 growth inh
CCCN(CCC)C(=O)CSc1nnc2cc(C)c3cc(C)cc(C)c3n12	?	.	-	.
Cc1ccc(S(=O)(=O)CCC(=O)c2ccc(O)cc2O)cc1	-	-	0.447µM	?
O=C1C=C(Nc2cccc3cccnc23)c2ccccc2C1=O	-	-	32µM	-
Cc1ccc(C2c3c(oc4ccc(Cl)cc4c3=O)C(=O)N2CCCN2CCOCC2)o1 (stereo not given)	.	-	?	.
CC1(C)CC2(CC(c3ccccc3F)c3ccc(O)c(O)c3O2)NC(=S)N1 (stereo not given)	?	-	1.1µM	-
Clc1ccccc1Cc1noc(CN2CCN(Cc3ccccn3)CC2)n1	-	-	18µM	-
O=C(Oc1cccc2cccnc12)c1cccs1	-	-	-	5.01µM
C[C@H]1Cc2c(COc3ccccc3)nc3c(c2CO1)CN(S(=O)(=O)c1ccc(C#N)cc1)CC3	.	-[11.5 µM]	.	.
On1c2c(c3c4nonc4ccc31)CCCC2	.	-	?	.
O=c1c(Cl)c(Cl)cnn1-c1ccccc1	-	-	40µM	-
CN1C(=O)NC(=O)/C(=C/c2ccc([N+](=O)[O-])s2)C1=O	14µM	-	8.9µM	?
Cc1[nH]c2ccccc2c1NC(=O)CN1CCN(C(=O)c2ccco2)CC1	-	-	32µM	-
COc1ccc2[nH]c3c(=O)n(CCCCC(=O)N4CCC(C(N)=O)CC4)c(=S)[nH]c3c2c1	6.31µM	3.98µM	-	-
O=C(O)c1ccc(-c2cccc([N+](=O)[O-])c2)o1	-	-	35µM	-
CC1CCN(CC(CS(=O)(=O)c2ccc([N+](=O)[O-])cc2)N2CCC(C)CC2)CC1 (stereo not given)	-	-	2.5µM	-
CCN(CC)S(=O)(=O)c1ccc(Cl)c(NC(=O)COc2ccc(OC)cc2[N+](=O)[O-])c1	-	-	-	-
CC(OC(=O)c1ccc(-c2ccc([N+](=O)[O-])cc2)o1)C(=O)NC(N)=O (stereo not given)	-	-	4.5µM	-
Cc1cc(N2CCOCC2)ccc1/C=C\[N+](=O)[O-]	-	-	20µM	7.9µM
CC(=O)[C@H]1[C@@H]2C(=O)N(c3cccc(Cl)c3)C(=O)[C@@H]2[C@H]2c3ccccc3C=CN21	-	-	15.8µM	-
Nc1c(C(=O)NCc2ccco2)c2nc3ccccc3nc2n1CCc1ccccc1	-	-	20µM	-
Cc1ccc(-c2ccc(C(=O)NCc3ccccc3)o2)c2ccccc12	-	-	39.8µM	-
CCC(=O)N1CCC1(C)C(=O)Nc1cccc(OC)c1OC (stereo not given)	-	.	.	-[18.4 µM]
COc1ccc(NC(=O)/C=C/c2cccc(F)c2)cn1	-	-	-	-
CC1(C)CCC(c2ccc(Cl)cc2)=C(CN2CCN(c3ccc(C(=O)NS(=O)(=O)c4ccc(N[C@H](CCN5CCOCC5)CSc5ccccc5)c(S(=O)(=O)C(F)(F)F)c4)cc3)CC2)C1	-	.	.	.
CCc1cccc(C)c1NC(=O)CCCn1c(C)c2cnn(-c3ccccc3)c(=O)c2c1C	-	.	?	.
SMILES	TbPYK inhibitor	LmPK inh	Sm TGR inh	RE007 growth inh
Cc1ccc2nc(-c3ccccn3)oc2c1	-	16µM	-	?
N/C(Cc1ccc(Cl)cc1Cl)=N\OC(=O)c1ccc(Br)o1	-	-	-	?
C=CCn1c(-c2csc(-c3ccccc3)n2)n[nH]c1=S	-	-	-	-
Cc1ccc(C(c2cc(Cl)c3cccnc3c2O)N2CCN(C)CC2)cc1 (stereo not given)	-	-	0.71µM	-
COc1ccccc1CNS(=O)(=O)c1cccs1	-	-	-	-
CSc1nc(O)c(C(c2ccc(C)cc2)c2c(O)nc(SC)[nH]c2=O)c(=O)[nH]1	-	-	45µM	-
CC(=O)Oc1ccc(OC(C)=O)c(SCCCCCN2CCOCC2)c1	-	?	50µM	-
Clc1cccc(-n2ncc3c(NCCCN4CCOCC4)ncnc32)c1	-	.	-	.
CCN1CCN(C(c2cccc(F)c2)c2c(O)cc(C)n(Cc3ccco3)c2=O)CC1 (stereo not given)	-	.	5µM	.
CC1(C)CC(CCNC(=O)CCl)(c2ccccc2)CCO1 (stereo not given)	-	-	45µM	-
Cc1cccc(N2CCN(C(=O)c3ccc4c(c3)NC(=O)C(CSCc3cccc(F)c3)N4)CC2)c1C (stereo not given)	.	-	-	.
COC(=O)C1(Cc2ccc(O)cc2)OC(=O)C(O)=C1c1ccc(O)cc1 (stereo not given)	-	-	15.8µM	-
O=C(NCCc1csc(-c2cccc(F)c2)n1)c1ccccc1C(F)(F)F	-	.	-	.
CCOc1ccc(S(=O)(=O)NCC(c2ccco2)S(=O)(=O)c2ccc(F)cc2)cc1 (stereo not given)	-	.	0.316µM	.
CCCOc1ccc(C(=O)Nc2ccc3oc(-c4ccc(N(C)C)cc4)nc3c2)cc1	-	.	-	.
COC(=O)[C@@]12C[C@@H](CC(=O)NCc3ccccc3)C(=O)N(Cc3ccc4c(c3)OCO4)C1=CCC(C)(C)C2	.	.	.	-
C=CCC1(CC=C)CCCN1C(=O)CC1C(=O)NCCN1Cc1cc(OC)cc(OC)c1 (stereo not given)	-	-	28µM	-
O=C(O)/C=C\C(=O)O	-	.	-	-[18.4 µM]
COC(CN(C(=O)CCl)C(C(=O)NC1CCCC(C)C1C)c1ccc(C)cc1)OC (stereo not given)	-	-	40µM	-
O=C(NCC(=O)N1CCN(Cc2ccccc2)CC1)c1ccc(Br)o1	-	-	-	-
Cc1c(C(=O)Nc2ccccc2)sc2nc(-c3cc4ccccc4oc3=O)[nH]c(=O)c12	-	.	-	.
Cc1nc(Nc2ccccc2)sc1-c1ccccc1	-	-	-	35µM
COc1ccc(CNc2ncc(-c3ccc(F)cc3)n2C)cc1OC	-	-	-	-
O=C1OC(Nc2ccc(F)c([N+](=O)[O-])c2)c2ccccc21 (stereo not given)	-	-	-	-
Cc1ccc(OCc2cc(C(=O)NCc3cn4ccccc4n3)no2)cc1C	-	-	-	-
SMILES	TbPYK inhibitor	LmPK inh	Sm TGR inh	RE007 growth inh
COc1cc2c(cc1OC)CN(C(=O)c1ccccc1C(=O)O)CC2	-	-	79µM	-
CCOc1ccc(CC(=O)NNC(=O)/C=C/C(=O)O)cc1	-	-	18µM	-
Cn1nc(-c2ccccc2F)c2cc(C(=O)NCc3ccccc3Cl)sc21	-	.	-	.
O=C(OCc1ccco1)c1ccc(S(=O)(=O)N2CCCCC2)cc1	-	-	7.1µM	-
COc1ccc(OC)c(NC(=O)c2c(NCc3sccc3C)sc3c2CCCCC3)c1	?	.	20µM	.
Cc1ccc(-c2nn(-c3ccccc3)cc2C2SCC(=O)N2Cc2ccccc2)o1 (stereo not given)	-	-	11µM	-
COc1ccc(OC)c(NC(=O)c2c(NCc3ccc(C)o3)sc3c2CCCCC3)c1	?	.	3.55µM	.
